Bioassay records deposited in PubChem by several laboratories.
The entries come from a sample that favours hits as a whole.
ERp5 block: inhibitors of human ERp5; AID 651711; ERp5 insulin aggregation, absorbance 650 nm, 90 min; 350,000 compounds, 0.05% hits; inhibition, % at 9.99 µM;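 active = mean replicate inhibition above about 25%, with every replicate also reaching it, limit read from the data, passing the limit was not always enough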
ARNT-TACC3 inh: disrupts binding between human ARNT and TACC3 | Q9Y6A5 | 390,000 compounds, 0.66% hits | inhibition, % at 9.99 µM | AlphaScreen His-ARNT PAS-B/GST-TACC3 binding, luminescence; TACC3 fragment carries E629A point mutation | AID 623870;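 active = mean inhibition of replicates at least 50% and at least half of replicates each reaching 50%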;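 also: 0% = complete ARNT plus TACC3 wells and 100% = ARNT alone without TACC3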
PglD inh: blocks C. jejuni PglD acetyltransferase activity | purified PglD enzyme, DTNB colorimetric CoA detection | inhibition, % at 12.5 µM | 360,000 compounds, 0.098% hits | AID 602405; in the data active = inhibition above about 16%, passing the limit was not always enough
NRP1-CendR mod: NRP-1/CendR interaction modulation. O14786. FAM-RPARPAR peptide binding to NRP-1, fluorescence polarization. inhibition, % at 25 µM. 360,000 compounds, 0.85% hits. AID 602438;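 active = inhibition or corrected inhibition above about 18%, plus a signal ratio from 0.5 to 1.5, limit read from the data, passing the limit was not always enough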
Target sequence (O14786 whole entry, looked up): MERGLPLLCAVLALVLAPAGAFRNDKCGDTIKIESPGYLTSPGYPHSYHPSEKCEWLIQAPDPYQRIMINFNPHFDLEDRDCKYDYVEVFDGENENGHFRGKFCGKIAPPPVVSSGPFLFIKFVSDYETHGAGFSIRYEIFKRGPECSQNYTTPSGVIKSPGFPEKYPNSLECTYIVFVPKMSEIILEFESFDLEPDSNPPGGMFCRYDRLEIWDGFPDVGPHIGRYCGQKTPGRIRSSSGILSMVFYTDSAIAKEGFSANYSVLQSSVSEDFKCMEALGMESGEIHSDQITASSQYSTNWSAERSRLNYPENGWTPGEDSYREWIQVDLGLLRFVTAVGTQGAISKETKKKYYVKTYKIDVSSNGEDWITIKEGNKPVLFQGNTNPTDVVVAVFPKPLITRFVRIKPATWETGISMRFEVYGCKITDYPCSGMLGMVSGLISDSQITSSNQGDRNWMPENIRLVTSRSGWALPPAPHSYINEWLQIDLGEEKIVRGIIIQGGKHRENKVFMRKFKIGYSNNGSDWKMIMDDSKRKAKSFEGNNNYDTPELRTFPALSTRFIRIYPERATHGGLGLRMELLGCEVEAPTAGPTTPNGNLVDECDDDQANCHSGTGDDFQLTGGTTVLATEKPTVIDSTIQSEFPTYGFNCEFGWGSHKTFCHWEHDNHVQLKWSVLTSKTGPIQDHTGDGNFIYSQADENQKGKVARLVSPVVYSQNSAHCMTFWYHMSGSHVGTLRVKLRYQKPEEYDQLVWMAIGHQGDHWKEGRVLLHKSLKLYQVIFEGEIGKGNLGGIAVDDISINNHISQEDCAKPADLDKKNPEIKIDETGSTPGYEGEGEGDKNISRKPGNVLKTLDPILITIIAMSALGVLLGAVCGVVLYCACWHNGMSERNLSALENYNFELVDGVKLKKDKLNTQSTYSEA
PDI inh: PDI (human) enzyme inhibition; P07237; PDI insulin aggregation turbidity, A650, 90 min; inhibition, % at 10 µM; 350,000 compounds, 0.052% hits; AID 588391;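 active = mean inhibition across replicates of 30% or more, whatever share of single replicates reach that level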
ALR H2O2 inh: blocks human ALR sulfhydryl oxidase activity. P55789. purified ALR, DTT oxidation, H2O2 HRP-luminol luminescence. inhibition, % (test concentration not listed). 290,000 compounds, 3.8% hits;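 active = mean replicate inhibition above about 79%, with every replicate also reaching it, limit read from the data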
AlphaScreen ctr: AlphaScreen artifact in ARNT/TACC3 counter-screen. 1,200 compounds, 50% hits. His-ARNT PASB-GST AlphaScreen artifact counter-screen, luminescence. AID 651705. AC50, µM (series often up to 68 µM), for inactives: top-dose activity change, negative = signal decrease. shares compounds with ARNT-TACC3 inh;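 active = every separate test run was called active for a drop in luminescence, with AC50 within twice the top valid dose, actives reach about 71 µM in these data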
The depositor's hits bear a star.

Screening CC(C)(C)c1ccc(C(=O)C2CCCN(C(=O)CN3CCCC3=O)C2)cc1 (centres undefined) returned ERp5 block -4, ARNT-TACC3 inh -3, NRP1-CendR mod -3, PDI inh 26 and ALR H2O2 inh -3.
`COc1ccc(CN(C)C[C@H]2OCCCC[C@H](C)Oc3ccc(NC(=O)c4ccccc4)cc3C(=O)N([C@H](C)CO)C[C@@H]2C)cc1` gave ERp5 block -1, ARNT-TACC3 inh -1 and PglD inh -30.
`COc1ccc(-c2nc(CN3CCC(C(=O)NC4CCCc5ccccc54)CC3)c(C)o2)cc1OC` (centres undefined) gave ERp5 block -3, ARNT-TACC3 inh 56*, NRP1-CendR mod 12, PDI inh 2 and AlphaScreen ctr -10%.
Screening O=C(C[C@H]1C[C@H]2c3cc(NC(=O)NC4CCCC4)ccc3O[C@H]2[C@H](CO)O1)NCc1ccc2c(c1)OCO2 returned ERp5 block -5, ARNT-TACC3 inh -10 and PglD inh 4.
COc1ccccc1C(=O)Oc1ccc2c(c1)O/C(=C\c1ccncc1)C2=O was read as ERp5 block -6, ARNT-TACC3 inh -1, PglD inh -4, NRP1-CendR mod 5, PDI inh -1 and ALR H2O2 inh -4.
`Cc1cc(N/N=C/c2cccc(Cl)c2)nc(-n2nc(C)cc2C)n1` gave ERp5 block 3, ARNT-TACC3 inh 1, PglD inh 12, NRP1-CendR mod 2, PDI inh -3 and ALR H2O2 inh -15.
For O=c1oc2c3c4c(cc2s1)CCCN4CCC3 the results were ARNT-TACC3 inh active, PglD inh -4, NRP1-CendR mod 36*, PDI inh -4, ALR H2O2 inh 99* and AlphaScreen ctr 44µM*.
`CCOC(=O)c1ccc(NC(=O)CSc2ccc(-c3cccnc3)nn2)cc1` gave ERp5 block -3, ARNT-TACC3 inh -4, PglD inh 11, NRP1-CendR mod -5, PDI inh 4 and ALR H2O2 inh -7.
For COc1ccc(CCNC(=O)CSc2cc(=O)[nH]c(N)n2)cc1OC the results were ARNT-TACC3 inh -1, PglD inh 0, NRP1-CendR mod 3, PDI inh 8 and ALR H2O2 inh 58.
For O=C(NCCCn1ccnc1)c1cc2cc([N+](=O)[O-])ccc2oc1=O the results were ARNT-TACC3 inh 54*, NRP1-CendR mod -9, PDI inh -8, ALR H2O2 inh -5 and AlphaScreen ctr 3%.
Screening O=C(COC(=O)c1ccc(Cl)nc1)Nc1nnc(-c2ccccc2)o1 returned ERp5 block 4, ARNT-TACC3 inh 79*, PglD inh 4, NRP1-CendR mod 4, PDI inh 0, ALR H2O2 inh 6 and AlphaScreen ctr -14%.
Screening CC1CCN(C(=O)COC(=O)c2ccc([N+](=O)[O-])o2)CC1 returned ERp5 block -4, ARNT-TACC3 inh 18*, PglD inh 2, NRP1-CendR mod 24, PDI inh -13, ALR H2O2 inh -13 and AlphaScreen ctr -5%.
For COc1ccc2c3c(n(C)c2c1)[C@@H](CO)N(C(=O)CC1CC1)CC31CCN(C(=O)C2CCCC2)CC1 the results were ERp5 block -4.
Cc1[nH]n(-c2ccccc2)c(=O)c1/C=N/N(c1ccccc1)c1ccccc1 was read as ERp5 block -12, ARNT-TACC3 inh 55*, NRP1-CendR mod -1, PDI inh 1, ALR H2O2 inh 41 and AlphaScreen ctr 23µM*.
`CC(=O)NC(=S)Nc1cccc([N+](=O)[O-])c1` gave ERp5 block 2, ARNT-TACC3 inh 4, NRP1-CendR mod 8, PDI inh -3 and ALR H2O2 inh 6.
For Cn1cc(S(=O)(=O)NCCc2ccccc2)c(=O)n(C)c1=O the results were ERp5 block 1, ARNT-TACC3 inh -2, PglD inh 7, NRP1-CendR mod -6, PDI inh -1 and ALR H2O2 inh -2.
For O=C1CN(C(=O)COC(=O)c2ccc([N+](=O)[O-])o2)c2ccccc2N1 the results were ERp5 block 2, ARNT-TACC3 inh 42*, PglD inh -1, NRP1-CendR mod -42, PDI inh 26, ALR H2O2 inh -97 and AlphaScreen ctr -1%.
